Results reported in PubChem BioAssay (NCATS).
Results filed as inconclusive are left out. A number with no mark means an inactive call. Activity calls are given as the source filed them. Calls come from the whole dose curve; as a rule, active = well fitted activation curve with a large enough effect; inconclusive = small, poorly fitted or top-dose-only effect; inactive = flat fitted curve, though single readings scatter.

biological target: D(1A) dopamine receptor (Homo sapiens) (UniProt P21728); test: HTS Assay for Allosteric Agonists of the Human D1 Dopamine Receptor: Primary Screen for Agonists (AID 488981); conditions: Inducible HEK293 T-REx D1 cells, calcium-flux fluorescence, 180 s kinetic; series mostly up to 41.8 µM; activation: at the top concentration; for activation: 0% is about no effect
Sequence (P21728 whole entry, looked up): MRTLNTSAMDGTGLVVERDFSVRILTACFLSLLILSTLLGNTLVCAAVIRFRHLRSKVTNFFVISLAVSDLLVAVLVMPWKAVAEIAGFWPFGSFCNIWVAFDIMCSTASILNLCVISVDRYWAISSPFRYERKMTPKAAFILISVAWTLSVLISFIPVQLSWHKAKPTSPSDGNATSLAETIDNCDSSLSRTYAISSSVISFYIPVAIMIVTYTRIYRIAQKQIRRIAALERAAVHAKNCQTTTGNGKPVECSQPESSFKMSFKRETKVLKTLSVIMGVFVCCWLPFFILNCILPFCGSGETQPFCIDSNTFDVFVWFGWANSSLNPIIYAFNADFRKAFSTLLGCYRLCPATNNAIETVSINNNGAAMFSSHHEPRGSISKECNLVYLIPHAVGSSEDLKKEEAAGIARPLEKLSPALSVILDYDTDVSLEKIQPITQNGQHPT
Description: Dopamine receptors (DARs) are involved in the etiology and/or therapy of a number of neuropsychiatric and endocrine disorders. For instance, all receptor-based antiparkinsonian drugs work via stimulating the […] DAR subtype whereas all FDA-approved antipsychotic agents are antagonists of this receptor. […] There are three different types of allosteric modulators that we are seeking, two of which will stimulate or augment receptor signaling, allosteric agonists and potentiators, while the third, allosteric antagonists, will attenuate receptor signaling. The present primary screening assay measures compound agonism by tracking calcium flux in a […], inducible Hek293 Trex D1 cell line.
Freshly passaged cells are plated in 1536 well black, clear bottom plates at a density of 4000 cells/well in 3 ul of complete media containing 1x tetracycline inducer. After an overnight incubation at 30 C in 5% CO2, cells are loaded with 2 ul of the no wash Calcium Assay Kit (ABD Bioquest) and incubated at room temperature for 30 to 90 minutes. A 10 cycle (1 second/cycle) baseline measurement is taken and then the FDSS online 1536 pintool delivers 23 nl of compound library (as well as dopamine controls) to the plate. The plate is measured for kinetically at 1 cycle/sec for 180 seconds and is considered to be the agonist portion of the assay (eg, compounds which activate a positive calcium response during this portion are flagged as potential agonists). Following the 180 second read, 1 ul of an EC20 of dopamine is delivered by an onboard pipette head. Measurements are taken kinetically for an additional 180 seconds.
Potency is the fitted concentration of half-maximal effect.

Row | Compound | activation [%] | Potency
1 | O=C1O/C(=C/Br)CCC1c1cccc2ccccc12 (stereo not given) | 2.86 | 
2 | NC(CCCP(=O)(O)O)C(=O)O (stereo not given) | -0.529 | 
3 | O=C1/C(=C/c2ccsc2)CC/C1=C\c1cccs1 | 0.74 | 
4 | O=C(O)[C@@H]1C[C@H](C(=O)O)N1 | 0.211 | 
5 | CCN(CC)c1ncnc2c1ncn2[C@@H]1O[C@H](COP(=O)(O)OP(=O)(O)C(Br)(Br)P(=O)(O)O)[C@@H](O)[C@H]1O | 0.317 | 
6 | O=C(O)c1cc(=O)c2ccccc2[nH]1 | -1.59 | 
7 | CCc1c(C(=O)NCCc2ccc(N3CCCCC3)cc2)[nH]c2ccc(Cl)cc12 | 1.06 | 
8 | CSc1ccccc1N1CCN(CCCCCC(=O)NC2CCCc3ccccc32)CC1 (stereo not given) | 8.09 | 
9 | CCCCN1CCC(n2c(=O)[nH]c3ccccc32)CC1 | -1.69 | 
10 | OC[C@H]1O[C@@H](n2cnc3c(NC4CCCC4)ncnc32)[C@H](O)[C@@H]1O | -0.74 | 
11 | Cn1ncc(S(=O)(=O)Cc2ccccc2)c(Br)c1=O | 0.37 | 
12 | O=C(CCCCCN1CCN(c2ccccc2-c2ccccc2)CC1)NC1CCCc2ccccc21 (stereo not given) | 2.54 | 
13 | CNC(=O)[C@H]1O[C@@H](n2cnc3c(NCc4ccc(N)cc4)ncnc32)[C@H](O)[C@@H]1O | -0.529 | 
14 | CCCN(CC1CC1)c1nc(C)nc(Nc2c(Cl)cc(Cl)cc2Cl)c1Cl | 3.91 | 
15 | CSc1nc(N)c2ncn([C@@H]3O[C@H](COP(=O)(O)OP(=O)(O)OP(=O)(O)O)[C@@H](O)[C@H]3O)c2n1 |  | 1.58 µM (active)
16 | CCCCCCCCCCCCCCCCCC(=O)NCC(COP(=O)([O-])OCC[N+](C)(C)C)OCC (stereo not given) |  | 10 µM (active)
17 | Oc1ccccc1O | 0.74 | 
18 | Brc1c(Br)c(Br)c2n[nH]nc2c1Br | 7.72 | 
19 | CC(C)Cc1ccc([C@H](C)C(=O)O)cc1 | -0.423 | 
20 | CO/N=C(\C(=O)N[C@@H]1C(=O)N2C(C(=O)O)=C(COC(C)=O)CS[C@H]12)c1csc(N)n1 | 2.06 | 

Row | Compound | activation [%] | Potency
21 | CN1C2CC(OC(=O)[C@H](CO)c3ccccc3)CC1C1OC12 (stereo not given in full) | -0.582 | 
22 | CC(=O)SCC[N+](C)(C)C | -0.264 | 
23 | CCCCC#Cc1nc(NC)c2ncn([C@@H]3O[C@H](CO)[C@@H](O)[C@H]3O)c2n1 | 0 | 
24 | CC(C)CC(NP(=O)(O)O[C@@H]1O[C@@H](C)[C@H](O)[C@@H](O)[C@H]1O)C(=O)NC(Cc1c[nH]c2ccccc12)C(=O)O (stereo not given in full) | -0.74 | 
25 | COc1cc2c(CCNC(C)=O)c[nH]c2cc1Cl | -1.32 | 
26 | Cc1nc2sccn2c(=O)c1CCN1CCC(=C(c2ccccc2)c2ccc(F)cc2)CC1 | 1.22 | 
27 | CN=c1nc(-c2ccccc2)n(-c2ccccc2)s1 | 20.9 | 
28 | COc1ccccc1N1CCN(CCN(C(=O)c2ccc(I)cc2)c2ccccn2)CC1 | 3.01 | 
29 | CC1(C)CCC=[N+]1[O-] | 2.91 | 
30 | CC(C)(C=O)Cc1cc(C(C)(C)C)c(O)c(C(C)(C)C)c1 | 24.6 | 
31 | Cc1ccc(O)c(N=Nc2ccccc2)n1 | 2.8 | 
32 | C[N+](C)(CCCCCC[N+](C)(C)CCCN1C(=O)c2cccc3cccc(c23)C1=O)CCCN1C(=O)c2cccc3cccc(c23)C1=O | 0.317 | 
33 | COc1ccccc1N1CCN(CCCCNS(=O)(=O)c2cccc3c(N(C)C)cccc23)CC1 | 9.36 | 
34 | C[C@@H](NC(=O)/C(C#N)=C/c1ccc(O)c(O)c1)c1ccccc1 | 7.35 | 
35 | C[N+](C)(C)CCOP(=O)(O)OP(=O)([O-])OC[C@H]1O[C@@H](n2ccc(N)nc2=O)[C@H](O)[C@@H]1O | 0.476 | 
36 | CCNC(=O)[C@H]1O[C@@H](n2cnc3c(N)nc(NCCc4ccc(CCC(=O)O)cc4)nc32)[C@H](O)[C@@H]1O | -0.423 | 
37 | O=S(=O)(c1cccc2c(I)cccc12)N1CCCNCC1 |  | 14.1 µM (active)
38 | CCCCCCCCCCCCCCCCCC(=O)OC(CC(=O)O)C[N+](C)(C)C (stereo not given) |  | 11.2 µM (active)
39 | CN(C)c1nc2c(Br)c(Br)c(Br)c(Br)c2[nH]1 | 0.37 | 
40 | CCCC1(C)C(C#N)(C#N)C1(C#N)C#N | -0.688 | 
